Mtb UGM inh: Mtb UDP-galactopyranose mutase inhibition. purified UGM, fluorescence polarization probe displacement. inhibition, % at 10 µM. P9WIQ1. 320,000 tested, 0.06% active; in the data active = inhibition above about 10%, passing the limit was not always enough
Mtb hypoxia inh: reduces hypoxia-regulated biosensor signal in M. tuberculosis | M. tuberculosis hypoxia-regulated fluorescent reporter, fluorescence | fluorescence inhibition, % (test concentration not listed) | 300,000 tested, 0.1% active; in the data active = fluorescence inhibition mostly above about 23%, no sharp cut-off; inactive = mostly below about 17%
Rv3671c protease: Rv3671c (M. tuberculosis) protease inhibition. inhibition, % at 5.96 µM. 320,000 tested, 0.048% active; in the data active = inhibition above about 38%;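 note: extracellular domain of Rv3671c used as enzyme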
Target sequence (P9WHR9 whole entry, looked up, the tested form may be a part): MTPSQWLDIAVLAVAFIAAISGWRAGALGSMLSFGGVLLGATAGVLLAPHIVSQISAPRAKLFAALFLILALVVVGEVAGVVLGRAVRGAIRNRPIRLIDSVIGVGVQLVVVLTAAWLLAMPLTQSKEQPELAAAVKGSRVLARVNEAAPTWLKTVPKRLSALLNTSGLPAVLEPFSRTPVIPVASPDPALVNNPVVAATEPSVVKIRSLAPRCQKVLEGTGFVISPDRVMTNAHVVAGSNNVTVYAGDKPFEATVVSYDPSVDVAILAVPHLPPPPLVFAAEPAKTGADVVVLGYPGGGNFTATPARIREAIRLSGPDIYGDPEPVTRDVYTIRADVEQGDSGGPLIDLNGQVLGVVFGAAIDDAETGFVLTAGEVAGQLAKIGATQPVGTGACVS
Sa RN4220 lethal: kills Staphylococcus aureus RN4220. S. aureus RN4220 growth, OD600, 16 h. inhibition, % (concentration not given with the values). 330,000 tested, 0.33% active. AID 1259311; in the data active = inhibition above about 85%
Sa ugtP lethal: kills S. aureus RN4220 lacking UgtP; S. aureus RN4220 ugtP deletion, OD600 growth, 16 h; growth inhibition, % (no concentration beside the values); 330,000 tested, 0.54% active; in the data active = growth inhibition above about 68%
Mtb betalactam: beta-lactam sensitization of Mtb H37Rv. M. tuberculosis H37Rv growth with meropenem, percent inhibition. inhibition, % at 25 µM. 330,000 tested, 0.27% active; call rule not given here;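 note: growth measured after seven days incubation then overnight dye step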
Numbers stand for hits. A selection: hits, their analogues and other compounds. The true share with any hit is near 0.68%.

Results for CCN1C(=O)C2C(c3ccc(-c4ccc(OC)cc4)c(OC)c3)N[C@@](CC(C)C)(C(=O)OC)C2C1=O (stereo not given in full) ?
Mtb hypoxia inh: inactive; Sa RN4220 lethal: inactive; Sa ugtP lethal: inactive

What do the screens show for `COc1ccc(S(=O)(=O)Nc2ccc(N3CCOCC3)cc2)cc1`?
Mtb UGM inh: inactive; Mtb hypoxia inh: inactive; Rv3671c protease: inactive; Sa RN4220 lethal: inactive; Sa ugtP lethal: inactive; Mtb betalactam: inactive

Results for CCCCc1ccc(-c2ccc(Br)cc2)nc1 ?
Mtb UGM inh: inactive; Mtb hypoxia inh: inactive; Rv3671c protease: inactive; Sa RN4220 lethal: inactive; Sa ugtP lethal: 87.7; Mtb betalactam: inactive

What do the screens show for `O=C(N/N=C1\C(=O)c2cccc3cccc1c23)c1ccc(O)cc1`?
Mtb UGM inh: inactive; Mtb hypoxia inh: inactive; Rv3671c protease: inactive; Sa RN4220 lethal: inactive; Sa ugtP lethal: inactive; Mtb betalactam: inactive

How did CCc1ccccc1NS(=O)(=O)c1ccc(SC)cc1 do in these assays?
Mtb UGM inh: inactive; Mtb hypoxia inh: inactive; Rv3671c protease: inactive; Sa RN4220 lethal: 94.8; Sa ugtP lethal: 89.1; Mtb betalactam: inactive

Results for CCCCCc1ccc(OCCCC[n+]2ccccc2)c(CCCCC)c1 ?
Mtb UGM inh: inactive; Rv3671c protease: inactive; Sa RN4220 lethal: 101; Sa ugtP lethal: inactive; Mtb betalactam: inactive

What do the screens show for `COC(=O)C1=C(c2cc3ccccc3o2)CC2CCC1N2C(=O)NC(C)C` (stereo not given)?
Mtb hypoxia inh: inactive; Sa RN4220 lethal: inactive; Sa ugtP lethal: inactive

How did O=S1(=O)C2CC3CC[C@]2(CN1Cc1cccc(F)c1)O3 (stereo not given in full) do in these assays?
Mtb hypoxia inh: inactive; Sa RN4220 lethal: inactive; Sa ugtP lethal: inactive

How did Cc1nc(-c2cccc(NC(=O)C(C)Oc3ccccc3)c2)cs1 (stereo not given) do in these assays?
Mtb UGM inh: inactive; Mtb hypoxia inh: inactive; Sa RN4220 lethal: 99; Sa ugtP lethal: 100; Mtb betalactam: inactive

Results for CC(=O)c1cccc(NC(=O)NC2CCCCCCC2)c1 ?
Mtb UGM inh: inactive; Mtb hypoxia inh: 33.1; Rv3671c protease: inactive; Sa RN4220 lethal: inactive; Sa ugtP lethal: inactive; Mtb betalactam: inactive

Results for CCCCCn1c(=O)c(C(=O)Nc2ccccc2S(N)(=O)=O)c(O)c2ccccc21 ?
Mtb UGM inh: 64.6; Mtb hypoxia inh: inactive; Rv3671c protease: inactive; Sa RN4220 lethal: 99.9; Sa ugtP lethal: 99.6; Mtb betalactam: inactive

How did Cc1ccc(-n2nc(C(=O)N3CCOCC3)cc2-c2ccc(Cl)cc2)cc1 do in these assays?
Mtb UGM inh: inactive; Rv3671c protease: inactive; Sa RN4220 lethal: inactive; Sa ugtP lethal: 92.0; Mtb betalactam: inactive

How did Clc1ccc2c(NN=Cc3ccc(Br)cc3)ccnc2c1 do in these assays?
Mtb hypoxia inh: inactive; Sa RN4220 lethal: 101; Sa ugtP lethal: 101

What do the screens show for `O=c1[nH]nc(-c2ccc([N+](=O)[O-])o2)c(=O)[nH]1`?
Mtb hypoxia inh: inactive; Sa RN4220 lethal: inactive; Sa ugtP lethal: inactive

What do the screens show for `COc1cc(C=CC(=O)NNc2c(F)c(F)cc(F)c2F)ccc1OC(F)F`?
Mtb hypoxia inh: inactive; Sa RN4220 lethal: inactive; Sa ugtP lethal: inactive

How did CCOC(=O)c1sc(NC(=O)c2cccnc2)c(C#N)c1C do in these assays?
Mtb UGM inh: inactive; Mtb hypoxia inh: inactive; Rv3671c protease: inactive; Sa RN4220 lethal: inactive; Sa ugtP lethal: 84.7; Mtb betalactam: inactive

Results for CCCCCc1ccc(OCCCC[n+]2cccc(C)c2)c(CCCCC)c1 ?
Mtb UGM inh: inactive; Rv3671c protease: inactive; Mtb betalactam: inactive

Results for CCOC(=O)c1c(NC(=O)c2cccnc2)sc(C)c1C ?
Mtb UGM inh: inactive; Mtb hypoxia inh: inactive; Rv3671c protease: inactive; Sa RN4220 lethal: inactive; Sa ugtP lethal: inactive; Mtb betalactam: inactive

Results for Cn1cc(C=C(C(=O)O)C(C(=O)O)=C2CCCCC2)c2ccccc21 ?
Mtb hypoxia inh: inactive; Sa RN4220 lethal: inactive; Sa ugtP lethal: inactive
